In PubChem BioAssay AID463193 (University of Pittsburgh Molecular Library Screening Center, 2010):
The campaign covered roughly 190,000 compounds. About 1,900 (1%) were called active.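 How the source made its calls: active means percentage of spot-positive cells more than 3 SD above its plate mean, without a fluorescence outlier flag or 80% toxicity; inconclusive means no clear call, values can overlap the other calls; inactive means the rest.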 The entries come from a sample that favours actives as a whole.

Test: autophagy modulators in MEF cells, primary screen, imaging, high-content, MEF GFP-LC3 (AID 463193);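 on % cells with GFP-LC3 spots: spot-positive cell cutoff set from DMSO-treated cells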;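 on toxicity: cell loss after 18 h compound exposure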
Conditions: MEF GFP-LC3 puncta imaging, at 10 µM; % cells with GFP-LC3 spots: stronger effect = higher value; toxicity: measured here: cell loss, nuclei count

SMILES | % cells with GFP-LC3 spots | toxicity [%]
CCOc1ccc(CN2CCN(Cc3ccc(C)o3)CC2CCO)cc1 (configuration not stated) | 0.14% (inactive) | -9.23
COc1ccc(NC(=O)Cn2c(=O)n(Cc3ccco3)c(=O)c3ccccc32)cc1 | 3.23% (inactive) | -0.177
CCOc1ccc(N(CC(=O)NCCc2ccc(OC)cc2)S(C)(=O)=O)cc1 | 1.57% (inactive) | -14.4
CC(C)(C)NC(=O)NC(=O)CN1CCC(Cc2ccccc2)CC1 | 8.11% (active) | 52.4
COc1cccc2sc(NNC(=O)c3nc4ccccc4s3)nc12 | 8.59% (inactive) | 0.117
O=C(CSc1ncnc2c1nnn2Cc1ccc(F)cc1)NC1CCCC1 | 19.5% (inactive) | 3.4
Cc1nonc1NC(=O)CSc1nc2ccccc2cc1C#N | 0.583% (inactive) | -8.81
CC(Oc1ccccc1F)C(=O)NN (configuration not stated) | 38% (active) | 3.88
CCNC(=O)COC(=O)/C=C/c1c(C)nn(Cc2cccc(OC)c2)c1Cl | 10.7% (inactive) | 15.5
CCN(CC)CCCNC(=O)c1ccc2c(=O)n(Cc3ccc4c(c3)OCO4)c(=S)[nH]c2c1 | 0.744% (inactive) | 5.92
COCCNc1nc2nonc2nc1N(C)Cc1ccc(C)cc1 | 1.24% (inactive) | -31.9
O=C(N/N=C/c1ccc(Br)o1)c1cncc(Br)c1 | 33.5% (inactive) | -0.407
CC1(C)CC(=O)c2ccc(O)cc2O1 | 1.01% (inactive) | 7.65
COc1ccc(C(=O)Nc2ccc(F)cc2F)cc1 | 8.35% (inactive) | 1.69
CCc1nnc(NC(=O)CCCSc2nc3ccccc3[nH]2)s1 | 1.66% (inactive) | -3.54
CNc1nc2c(C)cccn2c(=O)c1C=Nc1ccc(OC)cc1 | 16.2% (inactive) | 19.6
COC(=O)N/N=C/c1ccc(/C=N/NC(=O)OC)cc1 | 0.31% (inactive) | -3.93
Cc1cccn2c(=O)c(/C=C3\SC(=S)N(CC(C)C)C3=O)c(NCCCOC(C)C)nc12 | 83.5% (active) | 1.08
CCCN(CCC)C(=S)Nc1cc(C(=O)OC)ccc1C(=O)OC | 12.3% (inactive) | -2.2
CC(C)NC(=O)NC(=O)CSc1nnc(-c2ccccc2F)n1N | 4.07% (inactive) | -3.54
Cc1cccc(-n2ncc3c(N4CCc5ccccc54)ncnc32)c1 | 1.09% (inactive) | -9.01

SMILES | % cells with GFP-LC3 spots | toxicity [%]
Cc1ccc(C(=O)/C=C/Nc2ccc(S(=O)(=O)Nc3onc(C)c3C)cc2)cc1 | 2.91% (inactive) | 14.6
Cc1nn(CC(=O)Nc2ccc(C#N)cc2)c(C)c1[N+](=O)[O-] | 2.1% (inactive) | 9.5
CC(Oc1ccc(F)cc1F)C(=O)/C=C/N(C)C (configuration not stated) | 6.77% (inactive) | 7.51
NC(=S)N/N=C/c1ccc([N+](=O)[O-])cc1 | 8.24% (inactive) | 23.5
OCC1(CCc2ccccc2)CCN(Cc2ccc3nsnc3c2)CC1 | 0.559% (inactive) | 0.377
O=C(O)CCC(=O)Nc1nc2ccc([N+](=O)[O-])cc2s1 | 6.76% (inactive) | 11.6
CCc1cc(Br)ccc1NC(=O)C1CCCO1 (configuration not stated) | 2.25% (inactive) | -4.23
O=C(CN1C(=O)/C(=C/c2ccccc2F)Sc2ccccc21)NCc1cccnc1 | 0.409% (inactive) | -0.091
COc1ccc(CC(=O)Nc2ccc(-c3nnc(-c4ccc(C)cc4)o3)cc2)cc1 | 39.9% (active) | 9.61
Nc1nc(NC(=O)/C=C/c2ccccc2)nn1-c1ccccc1 | 7.01% (inactive) | 2.03
Cc1ccc(NC(=O)CN2CCCCC2)c2c1CC(C)(C)O2 | 4.85% (inactive) | -23.6
Cc1ccc(NC(=O)NC2CCCCC2)cc1S(=O)(=O)N1CCOCC1 | 9.14% (inactive) | -3.67
Nc1nc(SCC(=O)N2CCN(S(=O)(=O)c3ccc(Cl)cc3)CC2)n[nH]1 | 1.97% (inactive) | -0.836
COc1ccc(CCc2nnc(CCC(=O)NCc3cnn(-c4ccccc4C)c3)o2)cc1 | 10.6% (inactive) | -18.2
COc1ccc2c(c1)CCc1c(C(=O)N3CCc4ccccc4C3)noc1-2 | 1.3% (inactive) | 5.85
COc1cccc(CNC(=O)CCC2CCCN(C(=O)c3cc(C)[nH]n3)C2)c1 (configuration not stated) | 0.272% (inactive) | -19.2
COC(=O)C1=C(NC(=O)C(C)(C)C)CCS1 | 5.79% (inactive) | -3.16
COc1ccc(CC(=O)Nc2ccc(C(=O)NC(C)(C)C)cc2)cc1 | 6.06% (inactive) | -0.0115
COc1cccc(Cn2cnc3c([N+](=O)[O-])c(C)c(C)cc32)c1 | 6.93% (active) | -2.05
O=[N+]([O-])/C(N=Nc1ccccc1)=N\Nc1ccccc1 | 16.1% (inactive) | 8.32
COc1ccc(NC(=O)C(=O)NCC(=O)Nc2cccc(C(F)(F)F)c2)cc1 | 8.9% (active) | 11.1

SMILES | % cells with GFP-LC3 spots | toxicity [%]
CCOC(=O)Cc1ncccc1C(=O)Nc1ccc(OC)cc1 | 2.71% (inactive) | -9.63
CC(C)(C)NC(=O)CN(C(=O)c1ccc(Cl)nc1)c1cccc2ccccc12 | 0.133% (inactive) | -8.05
CC(NC(=O)Nc1ccccc1)C(c1cccs1)N1CCN(c2ccccc2)CC1 (configuration not stated) | 10.1% (inactive) | -0.847
Cc1ccc(Nc2cc(C)nc3c(C)ccc([N+](=O)[O-])c23)cc1 | 9.29% (inactive) | 15.4
COC(=O)c1c(C)[nH]c(C)c1-c1ccc([N+](=O)[O-])cc1 | 18.2% (inactive) | 38.9
COc1ccc(C2CC(c3ccc(C)cc3)Nc3nc(N)nn32)cc1 (configuration not stated) | 17.9% (inactive) | -20.4
O=C(/C=C/c1ccc(F)cc1)Nc1cccc(S(=O)(=O)Nc2cccc(C(F)(F)F)c2)c1 | 3.21% (inactive) | 11.4
CCCC(=O)n1nc(-c2ccccc2)nc1N | 10.8% (inactive) | -5.17
CCN1C(=O)/C(=C2/Sc3ccccc3N2CCCS(=O)(=O)O)SC1=S | 1.02% (inactive) | -10.6
CC(C)OC(=O)C(C#N)c1nc2ccccc2nc1N1CCN(Cc2ccccc2)CC1 (configuration not stated) | 41.3% (active) | 2.68
COc1ccccc1CNC(=O)Cn1cc2c(n1)CCCC2 | 15.2% (active) | 6.76
CCc1nc2ccccc2c(C(=O)NCc2ccc(OC)cc2)c1C | 2.64% (inactive) | -18.8
COc1cccc2c(O)cc(=O)n(C)c12 | 6.52% (inactive) | 15.8
O=C(Nc1cccc(F)c1)c1ccc(S(=O)(=O)N2CCCC2)cc1 | 2.96% (inactive) | -0.834
O=C(c1cccc([N+](=O)[O-])c1)N1CCN(C(=O)c2ccco2)CC1 | 0.295% (inactive) | 7.8
COc1ccc(C2c3c(C)nn(-c4ccccc4)c3NC(=O)N2c2ccccc2)cc1 (configuration not stated) | 11% (inactive) | 17.6
COc1ccc(CN2CCCC(C(=O)c3ccc(Cl)cc3)C2)cc1Cn1cncn1 (configuration not stated) | 0.149% (inactive) | -9.01
Cc1cccc(Cn2cnc3c(N)c(C)c(C)cc32)c1 | 1.71% (inactive) | 1.99
CC(=O)c1ccc(Oc2cc(C)nc(-n3nc(C)cc3C)n2)cc1 | 22.7% (active) | 52.9
CN(C)c1ccc(-n2cccc2/C=N/n2cnnc2)cc1 | 4.65% (inactive) | -2.02
C=CCNC(=O)CCCOc1cccc(C)c1 | 10.7% (inactive) | 16.1

SMILES | % cells with GFP-LC3 spots | toxicity [%]
Cc1ccc(C(=O)NCC2CCCO2)o1 (configuration not stated) | 12.6% (inactive) | -1.73
Cc1ccc(/C=C/C(=O)Nc2ccc([N+](=O)[O-])c(NC(=O)/C=C/c3ccc(C)o3)c2)o1 | 55.6% (active) | 0.679
COc1ccc2c(c1)CCc1c(C(=O)N3CCCC3)noc1-2 | 25.2% (active) | 71.1
CCc1ccc2c(c1)cc(CN(C(=S)Nc1ccccc1Cl)C1CC1)c1nnnn12 | 19.7% (active) | 11.8
CN(c1ccccc1)S(=O)(=O)c1cc(C(=O)OCC(=O)N2CCN(C(=O)c3ccco3)CC2)ccc1Cl | 11.3% (active) | -3.57
CN(C)Cc1ccccc1C1(O)c2ccccc2CSc2ccccc21 (configuration not stated) | 12% (active) | -6.62
COc1ccc(NC(=S)NCC2CCN(c3ccc(OC)cc3)C2)cc1 (configuration not stated) | 6.08% (inactive) | 8.9
COc1ccc(C(=O)OCC(=O)NCC2CCCO2)cc1[N+](=O)[O-] (configuration not stated) | 3.86% (inactive) | 1.61
O=C1CCCN1CCCNC(=S)Nc1ccc(F)c(Cl)c1 | 9.25% (inactive) | 10.7
Cc1ccc(CC(=O)Nc2cccc(C#N)c2)cc1 | 1.19% (inactive) | -8.28
Cc1cc([N+](=O)[O-])nn1CCCC(=O)Nc1cccnc1Cl | 8.6% (inactive) | 1.08
Cn1cc(-c2ccccc2)cc(C#N)c1=O | 1.72% (inactive) | 2.28
Cc1cccc(N(C(=O)Cc2cccs2)C(C(=O)NCc2ccco2)c2ccncc2)c1 (configuration not stated) | 0.45% (inactive) | 4.04
C/C(=N/O)c1ccc(N2C(=O)C3C4C=CC(C3C2=O)C2C3C(=O)N(c5ccc(/C(C)=N/O)cc5)C(=O)C3C42)cc1 (configuration not stated) | 11.7% (inactive) | 14.4
CSc1nc(N)c(C#N)c(-c2ccccc2Cl)c1C#N | 1.32% (inactive) | 7.01
COc1ccc(N2CCN(C(c3cc4ccc(C)cc4[nH]c3=O)c3nnnn3C3CCCC3)CC2)cc1 (configuration not stated) | 5.85% (inactive) | -3.74
CCOC12CC(C)(C)CC(C)(CC3=C1C(=O)CC(C)(C)C3)C2 (configuration not stated) | 4.26% (inactive) | 3.51
CC(=O)/C(=N\Nc1ccc(Cl)cc1Cl)Sc1cccc2cccnc12 | 80.1% (active) | -7.61
